Consider 22 molecules from PubChem BioAssay (Tox21).

Calls of active or inactive are those of the source. Calls come from the whole dose curve.
% is set by controls: 0 for no effect and ±100 for the full control effect.

The target in this experiment is Estrogen receptor (Homo sapiens) (UniProt P03372). Description: qHTS assay to identify small molecule agonists of the estrogen receptor alpha (ER-alpha) signaling pathway in the presence of an antagonist (AID 1259383). Note: top concentration of the series differs between compounds; nearly all actives have a fitted effect of over 15% in size. The conditions noted are these: VM7Luc4E2 cells, ERE-luciferase, +ICI-182,780, 22 h; series mostly up to 92.4 µM; activation: at the top concentration. The gist of the method: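 VM7Luc4E2 cells (endogenous full-length ER-alpha, 4×ERE-luciferase) were precultured 5 days in phenol red-free medium with 10% charcoal-stripped FBS, given 10.0nM ICI-182,780 (final), then treated with compounds at 15 concentrations for 22hr at 37C; luminescence read with ONE-Glo.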
Sequence of Estrogen receptor (Homo sapiens) (P03372 whole entry, looked up): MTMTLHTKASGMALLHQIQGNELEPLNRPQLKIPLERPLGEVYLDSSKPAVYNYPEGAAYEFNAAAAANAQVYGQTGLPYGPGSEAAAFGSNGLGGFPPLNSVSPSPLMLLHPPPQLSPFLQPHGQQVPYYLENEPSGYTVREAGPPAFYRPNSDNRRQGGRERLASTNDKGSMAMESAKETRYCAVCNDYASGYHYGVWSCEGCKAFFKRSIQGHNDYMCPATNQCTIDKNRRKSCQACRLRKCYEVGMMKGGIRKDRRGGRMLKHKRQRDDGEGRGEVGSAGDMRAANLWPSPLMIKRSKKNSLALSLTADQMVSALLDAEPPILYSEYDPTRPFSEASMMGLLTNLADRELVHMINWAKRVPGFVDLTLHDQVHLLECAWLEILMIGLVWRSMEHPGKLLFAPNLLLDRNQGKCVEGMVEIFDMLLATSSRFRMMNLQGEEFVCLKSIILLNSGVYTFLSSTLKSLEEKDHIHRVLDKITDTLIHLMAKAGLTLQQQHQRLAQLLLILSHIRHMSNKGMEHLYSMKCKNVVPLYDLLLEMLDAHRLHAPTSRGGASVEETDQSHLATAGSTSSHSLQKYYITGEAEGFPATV
In the case of `ClC(Cl)C(Cl)(Cl)Cl`, the “activation” value is -0.14% (inactive). Same read-out and setting: next, `Cc1ccc([N+](=O)[O-])[c]2c1[O][Hg]2`: -9.05% [at 42.5 µM] (inactive); `Clc1ccc(C2(Cn3cncn3)OCCO2)c(Cl)c1`: 1.88% (inactive). For the molecule `CCCCCCCCCCCCCCn1cc[n+](C)c1`, the Potency entry was “inactive”. For the molecule `CC(C)N(C(=O)SC/C(Cl)=C/Cl)C(C)C`, the “activation” value was -0.291% (inactive). With `Brc1cccc(-c2ccccc2)c1`, the “activation” value was 0.526% (inactive). On the same count and under the same terms, next, `CCN(CC)CCc1c[nH]c2ccccc12`: -0.255% (inactive); `CCC1COC(Cn2cncn2)(c2ccc(Cl)cc2Cl)O1` (configuration not stated): -0.363% (inactive). The same measure, in the same setting: with `Cc1cnc2c(C(=O)O)c(Cl)ccc2c1` the figure was -0.819% (inactive). Same read-out and setting: next, `CCC(C)c1cccc(C(C)CC)c1O` (configuration not stated): -1.62% (inactive); `CCCCc1ccccc1`: -0.132% (inactive). Take `CC(Cc1ccc(OCC(=O)O)cc1)NCC(O)c1csc(C(F)(F)F)n1` (configuration not stated): the “activation” value was -2.35% (inactive). Same read-out and setting: with `CCC[CH2][Sn]([CH2]CCC)([CH2]CCC)[O][Sn]([CH2]CCC)([CH2]CCC)[CH2]CCC` the figure was -15.3% [at 8.39 µM] (inactive); with `C=CCOC(=O)c1ccccc1N`, 3.04% (inactive); with `CC1(C)[C@H](/C=C2\CCSC2=O)[C@@H]1C(=O)OCc1coc(Cc2ccccc2)c1`, 0.366% (inactive). Consider `O=[N+]([O-])c1ccc(CCl)cc1`, for which the “activation” value is -0.798% (inactive).

On to `COc1cnc(OC)n2nc(NS(=O)(=O)c3c(OCC(F)F)cccc3C(F)(F)F)nc12`, for which the “activation” value was 0.302% (inactive).

Consider `CCNc1nc(NC(C)C(C)C)nc(SC)n1` (configuration not stated), for which the “activation” value was 0.655% (inactive). On the same count and under the same terms, next, `Nc1ccccc1-c1ccccc1`: 0.48% (inactive); `CN1[C@@H]2CC[C@H]1CC(O)C2` (some centres not stated): 0.528% (inactive); `COC(=O)/C=C(\C)OP(=O)(OC)OC`: 1.72% (inactive). Still for that read-out and setting: next, `CC(C)[C@@H](Nc1ccc(C(F)(F)F)cc1Cl)C(=O)OC(C#N)c1cccc(Oc2ccccc2)c1` (some centres not stated): 0.879% (inactive).
